These results are taken from the supplement of paper PMC11150407.

Hit rate of the full screen: of about 3,000 compounds, about 45 (2%) showed an effect of 50% or more. This is one part of a sample in which strong results are shown more often than they occur.

In general, cell viability refers to a read-out of living cells in per cent, often relative to untreated cells.

This assay has as its system MOLM1 and UCSD/AML1 (averaged). As to the kind of experiment: cell viability relative to DMSO control (POC); higher = less growth inhibition. The following applies: 1 µM; 72 h. Here is the method:
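Primary viability screen in the 3q26 EVI1-high AML cell lines MOLM1 and UCSD/AML1, compounds at 1 uM for 72 h. ATP CellTiter-Glo read-out given as percent viable over DMSO control (POC), averaged over duplicates. This mapping covers the TimTec NDL-3000 natural derivative library, whose compounds are identified by TimTec catalogue codes (ST...).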
`COc1cc(OC)cc(C(=O)Nc2ccccc2C(=O)Nc2ccccc2Cl)c1`: the cell viability turned out to be 95.1%.
With `COc1ccc(Nc2nc(N)c(C(=O)c3ccc(OC)c(OC)c3)s2)cc1`, the cell viability was determined as 15.4%.
Turning to `Cc1cc(=O)[nH]c(SCC(=O)Nc2cccc(C)c2C)n1`, the cell viability is 114%.
As to `CCOc1ccccc1C1CCCC2(O)CCN(CC(=O)NCc3ccco3)CC12` (stereo unspecified), the cell viability is 99.5%.
`COC(=O)C1=C(C)NC(SCC(=O)c2ccc3c(c2)OCO3)=C(C#N)C1c1cccs1` (stereo unspecified): the cell viability was found to be 95.7%.
For the molecule `COc1cc(/C=C/C(=O)c2ccc(C(=O)/C=C/c3cc(OC)c(OC)c(OC)c3)cc2)cc(OC)c1OC`, the cell viability was found to be 106%.
As for `CC(NC(=O)c1ccccc1)C(=O)O` (stereo unspecified), the cell viability turned out to be 99.5%.
Take `COc1cc(C(=O)CCNc2ccc(F)cc2)cc(OC)c1OC`: the cell viability worked out at 78.3%.
In the case of `CCc1cccc(C)c1NC(=O)CN1CCN(Cc2cc(=O)oc3cc(C)ccc23)CC1` it was 95.4%; in that of `O=C(O)c1ccc2[nH]c3c(c2c1)CCCC3`, 95.7%; in that of `COc1cc(C(=O)N2c3ccccc3C(C)=CC2(C)C)cc(OC)c1OC`, 29.3%.
As for `CN(C)S(=O)(=O)Nc1ccc(S(=O)(=O)N2CCc3ccccc3C2)cc1`, the cell viability turned out to be 98.2%.
On to `CCOC(=O)N1CCc2[nH]c3ccc(C)cc3c2C1`, for which the cell viability is 42.4%.
To `COc1cc(C(=O)Nc2ccccc2NC(=O)c2cc(OC)c(OC)c(OC)c2)cc(OC)c1OC` belongs 95.9%; to `Cc1ccccc1C(=O)OCC1CCCN2CCCCC12.O.O.O.O.O.O.O=[N+]([O-])O.O=[N+]([O-])O.[Co]` (stereo unspecified), 104%; to `CC(=O)c1nc2ccccc2n1CC(=O)NCCOc1ccccc1`, 98.2%.
Take `COC(=O)C1=C(C)NC(SC)=C(C#N)C1c1cc(OC)c(OC)c(OC)c1` (stereo unspecified): the cell viability amounted to 18.3%.
As for `Cc1ccc2c(CN3CCN(Cc4ccc(Cl)cc4)CC3)cc(=O)oc2c1`, the cell viability worked out at 96.2%.
In the case of `O=c1ccoc2ccccc12`, the cell viability came to 93.1%.
On to `COc1ccc(C(=O)c2sc(Nc3cccc(F)c3)nc2N)cc1OC`, for which the cell viability is 96.9%.
In the case of `CCOc1ccc(/C=C2/Oc3ccc(C(=O)OC)cc3C2=O)cc1OCC`, the cell viability was determined as 96.6%.
In the case of `CCOc1ccc(-c2nc(CSc3nc4c(=O)[nH]cnc4n3C)c(C)o2)cc1OC` it was 118%; in that of `Cc1ccc(-c2cc(=O)c3ccccc3o2)cc1`, 92.3%; in that of `O=C(/C=C/c1ccc(Cl)cc1Cl)c1ccc(Br)cc1`, 108%.
In the case of `Cc1cc2oc(=O)cc(O)c2cc1C`, the cell viability amounted to 95.7%.
Turning to `COc1cc(C(=O)Nc2ccc(CN3CCCC3)cc2)cc(OC)c1OC`, the cell viability was determined as 87.4%.
To `COc1ccc(C(=O)/C=C/c2ccccc2)c(O)c1` belongs 101%; to `COc1ccc(/C=C/C(=O)c2ccc(O)cc2C)cc1`, 22.5%.
In the case of `O=C(N/N=C/c1cc(N=Nc2cccc(C(F)(F)F)c2)ccc1O)c1ccc2c(c1)OCO2`, the cell viability was 21.3%.
In the case of `COc1ccc(C2c3[nH]c4ccccc4c3CCN2C(=O)/C=C/c2ccc(OC)c(OC)c2)cc1` (stereo unspecified) it was 81.9%; in that of `CCN(CC)CCC(=O)c1ccc(OC)c(OC)c1`, 98.6%.
In the case of `O=C(Cn1c(=O)cc(C(=O)N2CCc3ccccc3C2)c2ccccc21)Nc1ccc(Cl)cc1`, the cell viability was 105%.
In the case of `O=C(O)CNC(=O)c1ccc(Cl)cc1` it was 108%.
On to `Cc1cccc(NC(=O)CSc2nc3c(=O)[nH]cnc3n2C)c1C`, for which the cell viability was determined as 95.1%.
With `O=C(O)/C=C/c1ccc([N+](=O)[O-])cc1`, the cell viability is 109%.
As for `O=c1[nH]c(=O)n(C2C[C@H](O)[C@@H](CO)O2)cc1I` (stereo partly specified), the cell viability stood at 89.8%.
As for `O=C(/C=C/c1ccccc1)c1cc(O)ccc1O`, the cell viability came out at 93.7%.
On to `COc1ccc(C2c3[nH]c4ccccc4c3CCN2C(=O)/C=C/c2cc(OC)c(OC)c(OC)c2)cc1` (stereo unspecified), for which the cell viability came to 32.6%.
On to `COc1ccc(Br)cc1/C=C/C(=O)O`, for which the cell viability came out at 95.6%.
On to `COc1cc(OC)c(C(=O)/C=C/c2ccccc2)c(OC)c1`, for which the cell viability stood at 33%.
For the molecule `COc1ccc(/C=C(\C#N)C(=O)OC(C)C)c(OC)c1OC`, the cell viability is 106%.
`CCOC(=O)c1ccc2[nH]c(=O)c(C)c(O)c2c1`: the cell viability was found to be 108%.
`C=CCN(C(=O)CSc1nc2ccccc2c(=O)[nH]1)c1ccccc1`: the cell viability was 88.4%.
`Cc1ccc2oc(-c3ccc(Cl)cc3)cc(=O)c2c1`: the cell viability worked out at 85.9%.
`CCCCCCOC(=O)c1ccccc1NC(=O)c1c(O)c2ccccc2[nH]c1=O`: the cell viability was determined as 97.5%.
On to `COc1ccc(C(=O)N2CCCc3cccc(OC)c32)cc1OC`, for which the cell viability worked out at 90.1%.
